Reference: PubChem BioAssay

Biological target: Carbonic anhydrase 2 (Homo sapiens) (UniProt P00918)
Test: CAII small-molecule binders, profiling panel, biochemical, small-molecule microarray, Alexa647-labelled CAII (AID 1122)
Details: CAII-A647 binding fluorescence, higher = more signal

SMILES	composite z-score
COc1cc(CO)ccc1OC(C)=O	0.112
COc1ccc(C#Cc2ccc3c(c2)[C@]2(C(=O)N3)[C@H](c3ccc(O)cc3)N3[C@H](c4ccccc4)[C@H](c4ccccc4)OC(=O)[C@H]3[C@@H]2C(=O)N2CCCCCCC2)cc1	0.504
CN1C=C(C(=O)OCCS(C)(=O)=O)C(C(=O)OCCS(C)(=O)=O)=CC(CCCO)=CC1C1CC1 (stereo unspecified)	0.826
COCCOC(=O)N1C(=O)[C@@]2(c3cc(C#CCC(C(=O)OC)C(=O)OC)ccc31)[C@H](c1ccc(O)cc1)N1[C@H](c3ccccc3)[C@H](c3ccccc3)OC(=O)[C@H]1[C@@H]2C(N)=O	0.438
COc1ccc(NN2C(C(O)c3ccc(OC)c(OCc4ccccc4)c3)C=CC3C(=O)N(C4CCCCC4)C(=O)C32)cc1 (stereo unspecified)	0.274
CC(C)N1CC=CC23O[C@@H]4C=CCOC(=O)[C@@H]4[C@H]2C(=O)N(CCO)[C@@H]3C1=O (stereo partly specified)	0.9
O=C1c2ccccc2[C@@]2(Cc3ccccc3N(Cc3ccccc3)C2=O)[C@H](c2ccc(CO)cc2)N1C1CCCCC1	0.416
CO[C@H]1O[C@H](CO)[C@@H](OC(=O)Nc2ccc3c(c2)OCO3)[C@H](OC(=O)Nc2ccccc2)[C@H]1OC(=O)Nc1ccccc1	0.406
CC(C)C[C@@H]1NC(=O)[C@@H]2C[C@H](C(=O)NCCCCCC[N+](C)(C)C)[C@H](c3ccc(O)cc3)N2C1=O	0.678
N#Cc1ccc(NN2C(C(O)C3CCCCC3)C=CC3C(=O)N(c4ccccc4)C(=O)C32)cc1 (stereo unspecified)	0.184
O=c1oc(-c2ccccc2)nc2cc(Br)ccc12	-0.0912
